The record followed here is PubChem BioAssay (Tox21).

Molecules are shown by their SMILES. Records with an inconclusive call do not appear. Unmarked numbers belong to inactive results. Active and inactive are the calls of the source. The call rests on the fitted dose curve; in most records, active means well fitted activation curve with a large enough effect in the repeat runs; inconclusive means weak or mixed curves, or effect the other way; inactive means no such curve, though single readings can be large or run the other way. Where a SMILES comes first, the peptide text is derived from it.
On the % scale 0 is the no-effect control and ±100 the full control effect; potency means the concentration at half of the fitted maximal effect.

This experiment is described as follows: qHTS assay to identify small molecule agonists of the retinoic acid receptor (RAR) signaling pathway (AID 1159553). The note with it: C3RL4 RARE luciferase reporter, agonist, 6 h; series mostly up to 73.3 µM; activation: at the top concentration. An excerpt: National Center for Advancing Translational Sciences [NCATS] NIH Chemical Genomics Center [NCGC] U.S. Environmental Protection Agency [EPA] National Institutes of Environmental Health Sciences [NIEHS] National Toxicology Program [NTP] Assay overview: All-trans Retinoic acid (atRA) is the potent natural metabolite of retinol and plays an important role in normal embryonic development and maintenance of cellular phenotype in adult animals. atRA is the activating ligand for the retinoic acid receptors (RARs) which form heterodimers with retinoid X receptors (RXRs) on the retinoic acid response element (RARE). Through activation of the RAR/RXRs nuclear receptors, atRA regulates the transcription of a large number of protein-coding genes and regulatory RNAs. Intracellular levels of atRA are controlled by the retinol signaling pathway (RSP) that regulates the biosynthesis and catabolism of atRA to maintain physiological levels. Chemicals that interfere with the RSP can cause abnormal intracellular levels of atRA and therefore are potential developmental toxicants. To assess compounds for the potential adverse effect on embryonic development through interfering with retinol signaling, a cell-based RARE luciferase reporter gene assay was used. C3RL4 cell line (OARSA/CFSAN/FDA, Laurel, MD) was used to screen Tox21 10K compound library for identifying activators of the RSP.
Assay Protocol Summary: C3RL4 cells were seeded at 1,000/well in 5 uL of assay medium into white solid 1,536-well tissue culture plates (Greiner Bio-One North America Inc. Monroe, NC) using a Multidrop Combi (Thermo Scientific, Waltham, MA) dispenser. After incubation at 37 C and 5% CO2 for an overnight, 23 nL of compounds dissolved in DMSO, positive control or DMSO only were transferred by a Pintool station (Kalypsys, San Diego, CA). After 6 hr incubation at 37 C and 5% CO2, 5 uL of Amplite Luciferase reagent (AAT Bioquest Inc. Sunnyvale, CA) was added to each assay plate using a Flying Reagent Dispenser (FRD) (Aurora Discovery, San Diego, CA). Luminescence was quantified on a ViewLux plate reader (PerkinElmer, Waltham, MA) after 30 min incubation at room temperature.
A general note: qHTS replaces the single test concentration by a dilution series.
For `O=NN(CCCl)C(=O)NC1CCCCC1`, the “activation” value is -0.0728%.

Turning to `COc1c2occc2c(OC)c2c(=O)cc(C)oc12`, the “activation” value was 0.451%. `Cc1ccc(C)c([N+](=O)[O-])c1`: the “activation” value was -1%.

For the compound `CC(C)=CCC/C(C)=C/COC=O`, the “activation” value is -22.2%. The same measure, in the same setting: the value for `CCCC(=O)OC/C=C(\C)CCC=C(C)C` was 1.91%. The same measure, in the same setting: the value for `O=C1c2ccccc2C(=O)c2cc(Cl)ccc21` was 2.57% [at 8.36 µM]; that for `CC(=O)O[Si](C)(OC(C)=O)OC(C)=O` was -1.77% [at 94.8 µM]; that for `CC1(C)Cc2cccc(N)c2O1` was -0.227%. The same measure, in the same setting: with `CC(=O)OCC(=O)Nc1cc(C#N)cc(NC(=O)COC(C)=O)c1Cl` the figure was 0.442%. `O=C(O)CNC(=O)CNC(=O)CNC(=O)CSC(=O)c1ccccc1`: the “activation” value was 1.24%.

Turning to `CCNC(=O)NCc1cccc(Cl)c1`, the “activation” value was 1.43%. The same measure, in the same setting: the value for `[O]=[Mo](=[O])=[O]` was -1.06% [at 34.3 µM]. Consider `ONc1ccccc1`, for which the Potency was 24.1 µM (active). Turning to `CC(=O)Nc1ccc(OC(=O)c2ccccc2OC(C)=O)cc1`, the Potency was 23.7 µM (active). Take `CC1c2ccccc2CN1NC(=O)c1ccc(Cl)c(S(N)(=O)=O)c1` (stereo not given): the “activation” value is 0.244%. The same measure, in the same setting: the value for `CCCCCCCCCCCCCCCCCCOCCO` was 1.32% [at 34.3 µM]; that for `C[C@H]1[C@@H](c2ccccc2)NC(=O)N1C` was -1.95% [at 94.8 µM]. Still for that read-out and setting: the value for `CC(C)OC(=O)CCC(=O)OC(C)C` was -5.3%.

Take `CCCCOC(=O)[C@H](C)O`: the “activation” value was -0.29%.

`CCC(C)OC(C)CC` (stereo not given): the “activation” value was -0.127% [at 94.8 µM]. The same measure, in the same setting: with `CC1(C)Oc2ccc(C#N)cc2[C@@H](N2CCCC2=O)[C@@H]1O` the figure was 0.329%. As to `C[Si]1(C)O[Si](C)(C)O[Si](C)(C)O[Si](C)(C)O[Si](C)(C)O1`, the “activation” value was 12.9%. Still for that read-out and setting: with `CCc1occc(=O)c1O` the figure was 0.0655%; with `OCC1CCC(CO)CC1` (stereo not given), 0.858% [at 94.8 µM]. Still for that read-out and setting: the value for `CO/N=C(/C(=O)N[C@@H]1C(=O)N2C(C(=O)[O-])=C(C[n+]3ccn4ncccc43)CS[C@H]12)c1nsc(N)n1` was 1.29%. On the same count and under the same terms, the value for `CC(=O)N[C@@H](CO)C(=O)N[C@@H](CC(=O)O)C(=O)N[C@@H](CCCCN)C(=O)N1CCC[C@H]1C(=O)O` (Ac-SDKP-OH) was 1.79%; that for `CN1C[C@@H]2C[C@H]1CN2c1cc2c(cc1F)c(=O)c(C(=O)O)cn2C1CC1` was -4.3% [at 34.3 µM]; that for `CC(C)Cn1cnc2c1c(=O)n(C)c(=O)n2C` was 1.55%. With `CN1CCOC(c2ccccc2)c2ccccc2C1` (stereo not given), the “activation” value was -4.43%.

`CCCC(CC)c1ccccc1` (stereo not given): the “activation” value is -0.342%. The same measure, in the same setting: with `O=C(CN1CCNCC1)NC1CCCCC1` the figure was 0.763%; with `Fc1ccccc1`, -0.0577% [at 94.8 µM]; with `O=C(O)CONC(=O)c1ccccc1`, 0.472%. Still for that read-out and setting: the value for `CN(C)CCN(C)CCO` was 0.236%; that for `CNCCS(=O)(=O)O` was -0.231% [at 94.8 µM]. In the case of `O=C[O][Al]([O]C=O)[O]C=O`, the “activation” value was -3.27%. Still for that read-out and setting: with `CCO[Si](CC)(OCC)OCC` the figure was 0.656%. Same read-out and setting: with `CCCCC1CCC(O)CC1` (stereo not given) the figure was -4.58%; with `CCOc1ccccc1OCC1CNCCO1` (stereo not given), 0.888%.

Take `COc1ccc(CCO)cc1`: the “activation” value was 1.33%.
